Bioassay records (PubChem BioAssay)
Only some compounds are listed: those with a hit (about 3.5% of all), similar ones and a draw of the others.
FBW7 activator = FBW7 E3 ligase activators, primary screen, biochemical, AlphaScreen, human; normalized activity (activation), % at 26.1 µM; AID 1259310, 2017; 650,000 tested, 0.13% active; F-box/WD repeat-containing protein 7 (Homo sapiens), Q969H0; AlphaScreen FBW7–phospho-cyclin E peptide binding, activator screen; in the data active means normalized activity above about 1.9%;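 further: purified mutant Fbw7 with reduced substrate affinity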
Target sequence (Q969H0 whole entry, looked up): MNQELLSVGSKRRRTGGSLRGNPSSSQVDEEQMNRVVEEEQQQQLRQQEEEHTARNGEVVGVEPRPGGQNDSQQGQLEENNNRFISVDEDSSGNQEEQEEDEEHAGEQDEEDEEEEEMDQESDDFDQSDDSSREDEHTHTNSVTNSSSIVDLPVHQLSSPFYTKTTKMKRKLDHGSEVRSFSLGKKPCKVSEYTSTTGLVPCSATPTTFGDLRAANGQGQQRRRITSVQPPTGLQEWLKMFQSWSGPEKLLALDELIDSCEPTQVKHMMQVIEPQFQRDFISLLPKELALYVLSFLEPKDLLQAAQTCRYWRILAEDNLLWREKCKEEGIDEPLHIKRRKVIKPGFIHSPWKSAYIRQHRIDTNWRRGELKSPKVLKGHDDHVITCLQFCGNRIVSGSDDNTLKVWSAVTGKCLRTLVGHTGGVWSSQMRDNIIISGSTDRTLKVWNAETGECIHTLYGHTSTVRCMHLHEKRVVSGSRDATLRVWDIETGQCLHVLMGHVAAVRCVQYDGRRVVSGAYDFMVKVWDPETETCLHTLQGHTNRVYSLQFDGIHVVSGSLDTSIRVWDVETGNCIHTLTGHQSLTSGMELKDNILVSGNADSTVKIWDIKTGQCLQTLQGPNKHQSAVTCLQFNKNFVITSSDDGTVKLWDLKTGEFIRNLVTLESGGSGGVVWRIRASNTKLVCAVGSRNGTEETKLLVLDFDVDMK
GPR151 ag = activators of human GPR151, primary screen, cell-based, PathHunter beta-arrestin, luminescence | activation, % at 11.2 µM | 650,000 tested, 1% active | G-protein coupled receptor 151 (Homo sapiens), Q8TDV0 | PathHunter beta-arrestin GPR151 cells; in the data active means activation above about 4.9%;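 further: 0% = median of compound wells and 100% = cells with positive control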
MITF primary = MITF inhibitors, primary screen, biochemical, AlphaScreen, human | inhibition, % at 2.6 µM | AlphaScreen MITF homodimerization, bead proximity signal | 650,000 tested, 0.91% active; in the data active means inhibition above about 50%;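 further: 0% = vehicle wells with protein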
TEAD-YAP inh = TEAD-YAP interaction inhibition, primary screen, TEAD-YAP interaction inhibitor project, luminescence, HEK-TIYL cells; inhibition, % at 9.12 µM; 640,000 tested, 1.4% active; TEAD-Gal4/YAP UAS-luciferase luminescence; in the data active means inhibition above about 32%;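 further: 0% = median of test compound wells and 100% = reference inhibitor wells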
* marks the source's active call; other numbers are inactive results.

O=C(Nc1ccc(-c2ccc([N+](=O)[O-])cc2)cc1)c1ccccc1O was read as FBW7 activator -0.1, GPR151 ag -0.7, MITF primary -1.6 and TEAD-YAP inh 45.3*.
O=C(Cn1c2c(c3ccccc31)CCC2)Nc1nccs1 was read as FBW7 activator -0.1, GPR151 ag -0.2, MITF primary 3.8 and TEAD-YAP inh 34.4*.
Screening COc1cc(NC(=O)c2cncc(Nc3ncccn3)c2)cc(OC)c1OC returned FBW7 activator -0.2, GPR151 ag -2.0, MITF primary 3.5 and TEAD-YAP inh -6.9.
For Cc1ccc(C)c(N2CCN(C(=O)c3ccc(S(=O)(=O)c4ccc(F)cc4)c([N+](=O)[O-])c3)CC2)c1 the results were FBW7 activator 0.1, GPR151 ag 0.1, MITF primary 15.2 and TEAD-YAP inh 43.6*.
COc1ccc(C(=O)C[n+]2cc(-c3ccc(OC)cc3)n3c2CCCCC3)cc1 was read as FBW7 activator -0.1, GPR151 ag 0.3, MITF primary -3.1 and TEAD-YAP inh 38.0*.
Screening CCNc1ccc(C(=O)N/N=C(\C)c2cccs2)cc1[N+](=O)[O-] returned FBW7 activator -0.1, GPR151 ag -0.7, MITF primary 15.5 and TEAD-YAP inh 50.2*.
Screening CCCNC(=O)c1ccc(S(=O)(=O)c2ccc(OC)cc2)c([N+](=O)[O-])c1 returned FBW7 activator 0.0, GPR151 ag 0.0, MITF primary -6.3 and TEAD-YAP inh 35.7*.
CC(C)CC(=O)NCC1Cc2c(F)ccc(-c3ccncc3)c2O1 (stereo not drawn) was read as FBW7 activator -0.1, GPR151 ag -0.7, MITF primary 6.4 and TEAD-YAP inh 0.5.
For CC(C)(C)OC(=O)N/N=C\c1ccc(OC(=O)c2ccco2)cc1 the results were FBW7 activator 0.1, GPR151 ag 3.1, MITF primary 11.2 and TEAD-YAP inh 59.4*.
Cc1ccccc1C(=O)Nc1ccc(-c2ccc([N+](=O)[O-])cc2)cc1 was read as FBW7 activator 0.1, GPR151 ag 2.2, MITF primary -3.2 and TEAD-YAP inh -24.5.
CN(C)CCOc1ccc(-c2ccc(C=O)cc2)cn1 was read as FBW7 activator -0.4, GPR151 ag 2.1, MITF primary 16.1 and TEAD-YAP inh -23.0.
Screening COc1cc(NC(=O)c2csc(-c3ccc(C(N)=O)cc3)n2)cc(OC)c1OC returned FBW7 activator -0.1, GPR151 ag 0.9, MITF primary -2.6 and TEAD-YAP inh 36.4*.
Screening O=C(CCC(=O)Nc1ccc(Br)cc1)N/N=C/c1ccncc1 returned FBW7 activator 0.0, GPR151 ag -0.8, MITF primary -0.1 and TEAD-YAP inh -3.3.
For C=CCn1c(=NC(=O)c2ccccc2[N+](=O)[O-])sc2cc(NC(C)=O)ccc21 the results were FBW7 activator 0.0, GPR151 ag 0.4, MITF primary 4.1 and TEAD-YAP inh 48.5*.
Screening Cc1cc(C)n(CCc2nc3c4ccccc4nc(=S)n3[nH]2)n1 returned FBW7 activator 0.1, GPR151 ag -0.2, MITF primary 6.8 and TEAD-YAP inh 49.0*.
O=C(NC1CC1)c1ccc(-c2nc3ccc(C(=O)NC4CC4)cc3s2)cc1 was read as FBW7 activator 0.1, GPR151 ag -2.3, MITF primary 23.3 and TEAD-YAP inh -12.7.
CC(C)N(CCNc1cc(NC2CCN(Cc3ccccc3)CC2)ncn1)C(C)C was read as FBW7 activator -0.1, GPR151 ag -1.2, MITF primary 1.6 and TEAD-YAP inh -10.4.
CC1=C(C(=O)OC2CCCCCC2)C(c2cccc(OCc3ccccc3)c2)NC(=O)N1 (stereo not drawn) was read as FBW7 activator -0.4, GPR151 ag 0.5, MITF primary 5.6 and TEAD-YAP inh -8.3.
Cc1ccccc1CN1CCNC(=O)C1CC(=O)N1CCC(O)(c2ccccn2)CC1 (stereo not drawn) was read as FBW7 activator 0.2, GPR151 ag -0.2, MITF primary 3.4 and TEAD-YAP inh -4.9.
Screening C[C@@H]1CC[C@H]2[C@@H](C)C(O)O[C@@H]3OC4(C)CC[C@@H]1[C@]32OO4 (stereo partly drawn) returned FBW7 activator -0.1, GPR151 ag 0.1, MITF primary 25.1 and TEAD-YAP inh 88.3*.
Cc1ccc([N+](=O)[O-])cc1N=Cc1ccc(O)cc1 was read as FBW7 activator 0.7, GPR151 ag -1.3, MITF primary 8.2 and TEAD-YAP inh 6.0.
Screening Cc1ccc2nc3c(cc(C(N)=O)c(=N)n3CCc3ccccc3)c(=O)n2c1 returned FBW7 activator -0.1, GPR151 ag -1.3, MITF primary 5.1 and TEAD-YAP inh 39.5*.
Cc1cccc(N(C)S(=O)(=O)c2ccc3c(c2)oc(=O)n3C)c1 was read as FBW7 activator 0.0, GPR151 ag -0.6, MITF primary 13.0 and TEAD-YAP inh 46.1*.
Screening NC(=O)c1ccccc1Nc1cc(NC(=O)Cc2ccc3ccccc3c2)ncc1C(F)(F)F returned FBW7 activator 0.1, GPR151 ag -2.2, MITF primary 1.6 and TEAD-YAP inh 93.3*.
CCCCN(C)c1nnc(NC(=O)Nc2cc(OC)c(OC)c(OC)c2)s1 was read as FBW7 activator -0.1, GPR151 ag 0.1, MITF primary 11.2 and TEAD-YAP inh 56.4*.
Screening O=C(CSc1nc2ccccc2c(=O)n1NC(=O)c1ccccc1)c1ccc(Br)cc1 returned FBW7 activator 0.2, GPR151 ag -1.4, MITF primary 10.0 and TEAD-YAP inh -2.8.
For Cc1nc(N2CCN(c3ccccn3)CC2)c2c(C)c(C(=O)NC(C)C)sc2n1 the results were FBW7 activator 0.1, GPR151 ag -0.1, MITF primary 5.5 and TEAD-YAP inh 19.3.
Screening COCCN1C(=O)/C(=C/c2ccc(O)c(I)c2)SC1=S returned FBW7 activator -0.1, GPR151 ag 0.0, MITF primary -1.6 and TEAD-YAP inh -3.0.
For COc1cc(Br)cc(/C=N/NC(=O)c2ccccc2O)c1O the results were FBW7 activator -0.2, GPR151 ag -0.6, MITF primary 36.0 and TEAD-YAP inh 71.9*.
For C=CCN(CC=C)Cc1cc(O)c(CN(CC=C)CC=C)cc1O the results were FBW7 activator 0.0, GPR151 ag 0.4, MITF primary 53.2* and TEAD-YAP inh -7.7.
Cc1cnc(Nc2cccc(N(C)C)c2)nc1Nc1ccc(N2CCOCC2)cc1 was read as FBW7 activator -0.1, GPR151 ag 2.0, MITF primary 19.5 and TEAD-YAP inh 65.8*.
Screening CC(=O)C1=C(C)NC(SCC(=O)O)=C(C#N)C1c1ccccc1 (stereo not drawn) returned FBW7 activator 0.0, GPR151 ag 0.3, MITF primary 13.6 and TEAD-YAP inh -7.8.
CC1=NOC(=O)/C1=C/c1ccc(OCc2cccc(F)c2)cc1 was read as FBW7 activator 0.2, GPR151 ag -5.0, MITF primary 42.2 and TEAD-YAP inh -20.2.
`COc1cc(-c2nc3ccc(C(=O)NCCc4ccccc4Cl)cc3nc2-c2cc(OC)c(OC)c(OC)c2)cc(OC)c1OC` gave FBW7 activator 0.2, GPR151 ag -1.6, MITF primary -2.3 and TEAD-YAP inh 31.0.
